Data: ChEMBL document CHEMBL3988442, “University of Dundee, Small-Polar-MMV Screening Library” (2021)
Among all 69,000 compounds or so, about 950 (1.4%) showed an effect of 50% or more. For the sample, strong results were picked, then their nearest neighbours and some compounds at random.

The molecules below were run on Mycobacterium tuberculosis (assay: Cornell M. t heat shock assay; note: in the data most compounds retested in dose-response had high values).
Format: functional, organism-based
Set-up: dose or concentration left out as unconfirmed
`O=C1N(Cc2ccc(F)c(F)c2)CCCC12CCN(C1CCSCC1)C2` (centres undefined) was tested, and the “Percent Effect” value was 39.79%. In the case of `COCCn1cncc1CN1CCCC(C)(c2ccccc2)C1` (centres undefined), the “Percent Effect” value is reported as 52.06%. With `CCc1cn[nH]c1C1CCN(c2cc(C)c3ccc(OC)cc3n2)CC1` the “Percent Effect” value was -17.8%. For `O=C(O)C(F)(F)F.c1cnc(N2CCC3(CCCN(Cc4ccncc4)C3)CC2)nc1`, the “Percent Effect” value was -2.214%. For `O=C(Cc1cnc(-c2c(Cl)cccc2Cl)s1)N1CCOCC1`, the “Percent Effect” value was -11.24%. In the case of `Cc1cccc(Nc2cc(C)nc(C3CCCCN3CC(N)=O)n2)n1` (centres undefined), the “Percent Effect” value is reported as -15.32%. For `CC1c2ncc(CNC(=O)C3CC3)n2CCN1Cc1cccnc1.O=C(O)C(F)(F)F.O=C(O)C(F)(F)F` (centres undefined), the “Percent Effect” value was -10.62%. In the case of `COc1ccccc1CN1CCc2c(nc(-c3ccccn3)[nH]c2=O)C1`, the “Percent Effect” value is reported as 93.29%. For `CN(CCC(O)c1ccccc1)Cc1nc(-c2ccccc2)no1` (centres undefined), the “Percent Effect” value was 28.98%. In the case of `Cn1nc(COc2cccnc2)c2c1CCN(c1cnccn1)C2.O=CO.O=CO`, the “Percent Effect” value is reported as 1.293%. For `Cc1csc(CN2C[C@@H]3COC[C@]3(COCC(=O)N(C)C)C2)n1.O=C(O)C(F)(F)F`, the “Percent Effect” value was -22.07%. In the case of `Cc1ccc(CN2CC[C@@H]3OCCN(Cc4ccncc4)[C@H]3CC2)s1.O=C(O)C(F)(F)F.O=C(O)C(F)(F)F.O=C(O)C(F)(F)F`, the “Percent Effect” value is reported as 43.06%. For `CN1CC[C@H]2[C@H](C[C@@H](CN3CCCC3)N2c2nccs2)C1.O=C(O)C(F)(F)F.O=C(O)C(F)(F)F.O=C(O)C(F)(F)F`, the “Percent Effect” value was 17.76%. For `Cc1cc(CN2CC[C@H]3C[C@H](C(=O)N4CCC(C)CC4)O[C@H]3C2)no1.O=C(O)C(F)(F)F`, the “Percent Effect” value was -0.569%. With `CC(O)c1cccc(Nc2nc(NCCO)c3ccccc3n2)c1` (centres undefined) the “Percent Effect” value was 10.04%. In the case of `c1nnc(Nc2cncc(C3CCCN3CC3CC3)n2)s1` (centres undefined), the “Percent Effect” value is reported as 103.4%. With `CCN(CC)C(=O)Cn1c(-c2ccc(Cl)cc2)nc(C)c(CCO)c1=O` the “Percent Effect” value was 69.66%. With `CCOc1cccc(C(=O)Nc2ccn(CC)n2)c1` the “Percent Effect” value was 10.2%. With `Cn1cnc(S(=O)(=O)N2CCOCC2)c1Cl` the “Percent Effect” value was -1.938%. For `CCC(=O)N1CCC2(CC1)c1nc[nH]c1CCN2S(C)(=O)=O`, the “Percent Effect” value was -7.001%. In the case of `CN1CCCN(C(=O)c2ccc3c(c2)nc(N2CCOCC2)n3C)CC1`, the “Percent Effect” value is reported as 98.19%. For `Cc1ccc(N2N=C(C(=O)O)S(=O)(=O)c3cccnc32)cc1`, the “Percent Effect” value was -6.267%. For `CN(C)Cc1cncc2c1CCN(Cc1ccoc1)C2.Cl.Cl.Cl`, the “Percent Effect” value was -10.16%. In the case of `c1cnc(N2CCCC(c3cncc(-n4ccnc4)n3)C2)nc1` (centres undefined), the “Percent Effect” value is reported as -40.48%.
